A short description of assay [1]: NCI Yeast Anticancer Drug Screen. Data for the rad50 strain (AID 155).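 Note: 0% = growth of vehicle-only cultures of the same strain.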 The conditions noted are these: S. cerevisiae rad50 strain growth inhibition, active compounds read high. An outline of the steps:
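A DNA repair-deficient yeast mutant serves as the test organism; compound-induced growth inhibition is calculated against vehicle-treated cells.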

Assay [2] in a line: NCI Yeast Anticancer Drug Screen. Data for the mec2-1 strain (AID 157). The conditions noted are these: S. cerevisiae mec2-1 strain, active compounds read high. The method, boiled down:
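Compounds were applied to mec2-1 yeast cells. Their growth was then compared with that of vehicle-treated cultures to give growth inhibition.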

A short description of assay [3]: NCI Yeast Anticancer Drug Screen. Data for the sgs1 mgt1 strain (AID 161).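 Note: 0% = growth of cultures given vehicle only.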 Particulars: S. cerevisiae sgs1 mgt1 strain, active compounds read high. The method, boiled down: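 Percent growth inhibition was derived by comparing compound-exposed mutant yeast with vehicle-exposed cultures. The strain carries alterations in DNA damage repair.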
Assay [4] can be described thus: NCI Yeast Anticancer Drug Screen. Data for the cln2 rad14 strain (AID 165).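 Note: 0% = growth equal to vehicle treated cultures.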 The conditions noted are these: S. cerevisiae cln2 rad14 strain, active compounds read high. An outline of the steps:
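Strain: cln2 rad14 yeast, altered in cell cycle control and DNA damage repair. Read-out: growth inhibition vs vehicle.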

The nature of assay [5]: NCI Yeast Anticancer Drug Screen. Data for the bub3 strain (AID 167). Particulars: S. cerevisiae bub3 mutant strain, active compounds read high. An outline of the steps: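 Inhibition values come from growth of compound-treated mutant yeast normalised to vehicle-treated controls.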
Assay [6] is described as follows: NCI Yeast Anticancer Drug Screen. Data for the mlh1 rad18 strain (AID 175). The conditions noted are these: S. cerevisiae mlh1 rad18 strain growth inhibition, active compounds read high. The method, boiled down: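 A repair-deficient yeast strain is exposed to test compound, and growth is scored relative to vehicle-treated controls.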
[7] abbreviates: at 5.0 µM (retest, dose inferred, filed as 0.5).
Where [8] appears, read: at 50.0 µM (retest, dose inferred, filed as 5.0).

Structures are written as SMILES. About 79,000 compounds went through this panel and 15% of them were active in at least one assay; those are over-represented in the sample as a whole. Unmarked numbers belong to inactive results. Active and inactive are the calls of the source. Cut-off read from the data, not from the text of the source: active = growth inhibition above about 70%; inactive = the rest.

As to `Nc1cc(Br)cc2c1[nH]c1ccc(Br)cc12`, the growth inhibition in assay [1] (setting [7]) is 46%; in assay [1] (setting [8]), 98% (active); in assay [1] (at 50.0 µM), 98.6% (active); in assay [2] (setting [7]), 16%; in assay [2] (setting [8]), 98% (active); in assay [2] (at 50.0 µM), 99% (active). The growth inhibition in assay [3] (setting [7]) was 59%; in assay [3] (setting [8]), 99% (active); in assay [3] (at 50.0 µM) it was 98.1% (active); in assay [4] (setting [7]) it was 3%; in assay [4] (setting [8]) it was 97% (active); in assay [4] (at 50.0 µM), 97.8% (active). Besides, the growth inhibition was 18% in assay [5] (setting [7]); 98% (active) in assay [5] (setting [8]); 98.5% (active) in assay [5] (at 50.0 µM); 58% in assay [6] (setting [7]); 98% (active) in assay [6] (setting [8]); 98.9% (active) in assay [6] (at 50.0 µM).

Consider `CN(C)CCNc1ccc2nnn3c4ccc(O)cc4c(=O)c1c23`, for which the growth inhibition in assay [1] (setting [7]) was 32%; in assay [1] (setting [8]), 51%; in assay [1] (at 50.0 µM) it was 12.1%; in assay [2] (setting [7]) it was -3%; in assay [2] (setting [8]), -4%; in assay [2] (at 50.0 µM), -3.1%. In addition, the growth inhibition in assay [3] (setting [7]) was 12%; in assay [3] (setting [8]), 23%; in assay [3] (at 50.0 µM), -6.05%; in assay [4] (setting [7]) it was 19%; in assay [4] (setting [8]) it was 32%; in assay [4] (at 50.0 µM), 25.4%. Also, the growth inhibition was 18% in assay [5] (setting [7]); 32% in assay [5] (setting [8]); -0.1% in assay [5] (at 50.0 µM); 27% in assay [6] (setting [7]); 15% in assay [6] (setting [8]); 33.8% in assay [6] (at 50.0 µM).

As to `CC(C)c1ccc2c(c1)CC[C@@H]1[C@](C)(CO)CCC[C@]21C`, the growth inhibition is 4% in assay [1] (setting [7]); 94% (active) in assay [1] (setting [8]); 34.8% in assay [1] (at 50.0 µM); 4% in assay [2] (setting [7]); 94% (active) in assay [2] (setting [8]); 89.8% (active) in assay [2] (at 50.0 µM). For the same molecule, the growth inhibition in assay [3] (setting [7]) is 0%; in assay [3] (setting [8]), 99% (active); in assay [3] (at 50.0 µM) it was 43.2%; in assay [4] (setting [7]), 2%; in assay [4] (setting [8]), 96% (active); in assay [4] (at 50.0 µM), 68.2%. Also, the growth inhibition in assay [5] (setting [7]) was -3%; in assay [5] (setting [8]), 95% (active); in assay [5] (at 50.0 µM) it was 89.1% (active); in assay [6] (setting [7]), -16%; in assay [6] (setting [8]) it was 95% (active); in assay [6] (at 50.0 µM), 97.3% (active).

For `C=CCOC(=O)C#CCCCC`, the growth inhibition in assay [1] (setting [7]) was -3%; in assay [1] (setting [8]) it was 1%; in assay [1] (at 50.0 µM), -5.25%; in assay [2] (setting [7]) it was 3%; in assay [2] (setting [8]), 2%; in assay [2] (at 50.0 µM) it was 19.6%. Moreover, the growth inhibition in assay [3] (setting [7]) is -2%; in assay [3] (setting [8]), 2%; in assay [3] (at 50.0 µM), 15.7%; in assay [4] (setting [7]), -5%; in assay [4] (setting [8]) it was 5%; in assay [4] (at 50.0 µM) it was 87.8% (active). Also, the growth inhibition is -1% in assay [5] (setting [7]); 11% in assay [5] (setting [8]); -12.8% in assay [5] (at 50.0 µM); -1% in assay [6] (setting [7]); 6% in assay [6] (setting [8]); -12.3% in assay [6] (at 50.0 µM).

Regarding `CCC(C)(C)NCCCCCNc1cc(OC)cc2cccnc12`, the growth inhibition is -2% in assay [1] (setting [7]); 67% in assay [1] (setting [8]); 76.2% (active) in assay [1] (at 50.0 µM); -5% in assay [2] (setting [7]); 0% in assay [2] (setting [8]); 40.2% in assay [2] (at 50.0 µM). Moreover, the growth inhibition in assay [3] (setting [7]) is 4%; in assay [3] (setting [8]) it was 22%; in assay [3] (at 50.0 µM) it was 56.4%; in assay [4] (setting [7]), 0%; in assay [4] (setting [8]) it was 9%; in assay [4] (at 50.0 µM) it was 21.4%. For the same molecule, the growth inhibition in assay [5] (setting [7]) was 6%; in assay [5] (setting [8]), 36%; in assay [5] (at 50.0 µM), 79% (active); in assay [6] (setting [7]), 2%; in assay [6] (setting [8]), 16%; in assay [6] (at 50.0 µM), 68.8%.

For the molecule `CCC(C)NC(=S)N/N=C(\C)c1ccccn1` (stereo not given), the growth inhibition is 20% in assay [1] (setting [7]); 100% (active) in assay [1] (setting [8]); 78% (active) in assay [1] (at 50.0 µM); 19% in assay [2] (setting [7]); 99% (active) in assay [2] (setting [8]); 85.7% (active) in assay [2] (at 50.0 µM). For the same molecule, the growth inhibition is 5% in assay [3] (setting [7]); 98% (active) in assay [3] (setting [8]); 90.6% (active) in assay [3] (at 50.0 µM); 33% in assay [4] (setting [7]); 100% (active) in assay [4] (setting [8]); 90% (active) in assay [4] (at 50.0 µM). Besides, the growth inhibition in assay [5] (setting [7]) is 0%; in assay [5] (setting [8]), 100% (active); in assay [5] (at 50.0 µM), 90.5% (active); in assay [6] (setting [7]), 39%; in assay [6] (setting [8]), 99% (active); in assay [6] (at 50.0 µM), 89.2% (active).

As for `CCCCCCCCCCCC1=NCC(C)N1` (stereo not given), the growth inhibition is -39% in assay [1] (setting [7]); 26% in assay [1] (setting [8]); 71.9% (active) in assay [1] (at 50.0 µM); 2% in assay [2] (setting [7]); 27% in assay [2] (setting [8]); -2.95% in assay [2] (at 50.0 µM). The growth inhibition is -3% in assay [3] (setting [7]); 1% in assay [3] (setting [8]); 28.6% in assay [3] (at 50.0 µM); -46% in assay [4] (setting [7]); -5% in assay [4] (setting [8]); 44.4% in assay [4] (at 50.0 µM). The growth inhibition in assay [5] (setting [7]) is 0%; in assay [5] (setting [8]), 36%; in assay [5] (at 50.0 µM) it was 45%; in assay [6] (setting [7]) it was -29%; in assay [6] (setting [8]) it was 15%; in assay [6] (at 50.0 µM), 46%.

`COc1cc(C/C=C/c2ccccc2)c(OC)cc1O`: the growth inhibition in assay [1] (setting [7]) is 18%; in assay [1] (setting [8]), 30%; in assay [1] (at 50.0 µM), 63.6%; in assay [2] (setting [7]) it was 18%; in assay [2] (setting [8]), 24%; in assay [2] (at 50.0 µM), 61.7%. Moreover, the growth inhibition in assay [3] (setting [7]) is 15%; in assay [3] (setting [8]) it was 37%; in assay [3] (at 50.0 µM) it was 54.4%; in assay [4] (setting [7]), 18%; in assay [4] (setting [8]), 29%; in assay [4] (at 50.0 µM), 76% (active). The growth inhibition in assay [5] (setting [7]) was 20%; in assay [5] (setting [8]), 29%; in assay [5] (at 50.0 µM), 64.8%; in assay [6] (setting [7]), 17%; in assay [6] (setting [8]), 35%; in assay [6] (at 50.0 µM), 48.5%.

Regarding `COc1ccccc1C1c2cc3c(cc2OC(C)(O)C1C)OCO3` (stereo not given), the growth inhibition was -5% in assay [1] (setting [7]); 60% in assay [1] (setting [8]); 85% (active) in assay [1] (at 50.0 µM); -4% in assay [2] (setting [7]); 49% in assay [2] (setting [8]); 58.4% in assay [2] (at 50.0 µM). Besides, the growth inhibition is 1% in assay [3] (setting [7]); 61% in assay [3] (setting [8]); 86.3% (active) in assay [3] (at 50.0 µM); -3% in assay [4] (setting [7]); 53% in assay [4] (setting [8]); 74.2% (active) in assay [4] (at 50.0 µM). Further, the growth inhibition in assay [5] (setting [7]) is 0%; in assay [5] (setting [8]) it was 49%; in assay [5] (at 50.0 µM), 66.8%; in assay [6] (setting [7]), 0%; in assay [6] (setting [8]) it was 75% (active); in assay [6] (at 50.0 µM) it was 85.5% (active).

Turning to `C=CCNC(=O)c1ccccc1C(=O)O`, the growth inhibition in assay [1] (setting [7]) is 2%; in assay [1] (setting [8]), 28%; in assay [1] (at 50.0 µM), 63.2%; in assay [2] (setting [7]), 1%; in assay [2] (setting [8]), 1%; in assay [2] (at 50.0 µM), 36.6%. Further, the growth inhibition is 0% in assay [3] (setting [7]); 1% in assay [3] (setting [8]); 28.2% in assay [3] (at 50.0 µM); 2% in assay [4] (setting [7]); 18% in assay [4] (setting [8]); 23.6% in assay [4] (at 50.0 µM). Further, the growth inhibition in assay [5] (setting [7]) was 4%; in assay [5] (setting [8]) it was 7%; in assay [5] (at 50.0 µM), 68.2%; in assay [6] (setting [7]) it was 3%; in assay [6] (setting [8]), 13%; in assay [6] (at 50.0 µM) it was 46.7%.

The values above are taken from PubChem BioAssay (NCI).
